Laboratory results from PubChem BioAssay.
For some of these results: Measured potencies and affinities stand elsewhere. The source made the active and inactive calls. Unless noted, the rule behind the calls is not given here.

How the values were obtained:
[1] = antimalarial activity against Dd2 strain (AID 2302;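 active = growth inhibition above 50% at the single 2 µM test dose, taken to imply half-maximal potency below 2 µM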;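 note: 0% = DMSO untreated growth and 100% = chloroquine plus artemisinin killed control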); details: P. falciparum Dd2 in RBCs, LDH growth readout, 72 h; at 2 µM; stronger effect = higher value
[2] = human hepatoma cell viability loss – ATP luminescence, cytotoxicity control for P. falciparum antimalarial project, primary screen (AID 2303;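 active = inhibition above 50%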;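 note: 0% = DMSO wells and 100% = digitonin-killed cells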); details: HepG2 viability, 24-48 h, at 10 µM, stronger effect = higher value
[3] = molecular target: L-lactate dehydrogenase (Plasmodium falciparum (isolate CDC / Honduras)) (UniProt Q27743); assay: PfLDH activity inhibition – cell lysate, 3D7 strain, counter-screen for P. falciparum growth inhibition project (AID 2304);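 note: 0% = vehicle and 100% = reference inhibitor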; details: P. falciparum 3D7 crude extract, LDH APAD/NBT absorbance; at 2 µM; stronger effect = higher value
[4] = inhibition of 3D7 malaria parasite growth – strain 3D7 (AID 2306);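 note: 0% = DMSO wells and 100% = chloroquine plus artemisinin control wells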; details: P. falciparum 3D7 erythrocytic growth, LDH absorbance, 72 h; at 2 µM; stronger effect = higher value
[5] = molecular target: Calcium-dependent protein kinase 1 (Plasmodium falciparum (isolate 3D7)) (UniProt P62344); assay: PfCDPK1 kinase inhibitors, biochemical, TCAMS library (AID 1159585; cut-off not given, nearly all actives have IC50 up to about 0.98 µM;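 note: inhibitors leave more ATP so luminescence rises with inhibition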); details: recombinant PfCDPK1, Kinase-Glo ATP depletion luminescence
[6] = molecular target: Plasmodium falciparum protein kinase 6 (PK6, PF3D7_1337100) (UniProt Q8IDW1); assay: PfPK6 kinase inhibitors, biochemical, TCAMS library (AID 1159586); details: recombinant PfPK6, Kinase-Glo ATP depletion luminescence
[7] = molecular target: Protein kinase 7 (PK7), Plasmodium falciparum 3D7 (PF3D7_0213400) (UniProt Q7YTF7); assay: inhibition of Plasmodium PK7 catalytic activity – biochemical, TCAMS antimalarial set, Kinase-Glo luminescence (AID 1159587); details: recombinant PfPK7, Kinase-Glo ATP depletion luminescence
[8] = molecular target: Calcium-dependent protein kinase 4 (Plasmodium falciparum (isolate 3D7)) (UniProt Q8IBS5); assay: PfCDPK4 kinase inhibitors, biochemical, TCAMS library (AID 1159588; cut-off not given, nearly all actives have IC50 up to about 0.91 µM); details: recombinant PfCDPK4, Kinase-Glo ATP depletion luminescence
Sequence of Calcium-dependent protein kinase 4 (Plasmodium falciparum (isolate 3D7)) (Q8IBS5 whole entry, looked up): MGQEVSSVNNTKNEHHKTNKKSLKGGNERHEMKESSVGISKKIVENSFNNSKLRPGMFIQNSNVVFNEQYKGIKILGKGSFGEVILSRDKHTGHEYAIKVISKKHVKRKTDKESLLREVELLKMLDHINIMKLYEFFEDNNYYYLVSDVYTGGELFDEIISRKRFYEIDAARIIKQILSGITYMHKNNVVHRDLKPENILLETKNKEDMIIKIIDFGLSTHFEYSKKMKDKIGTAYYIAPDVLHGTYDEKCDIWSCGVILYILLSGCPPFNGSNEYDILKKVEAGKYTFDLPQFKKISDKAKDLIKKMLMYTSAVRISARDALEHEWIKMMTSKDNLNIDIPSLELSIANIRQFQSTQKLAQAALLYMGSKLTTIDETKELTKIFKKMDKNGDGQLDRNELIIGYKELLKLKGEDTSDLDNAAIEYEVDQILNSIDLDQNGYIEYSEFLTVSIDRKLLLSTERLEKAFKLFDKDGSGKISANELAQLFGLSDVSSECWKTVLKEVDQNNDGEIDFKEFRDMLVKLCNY

Sequence of Calcium-dependent protein kinase 1 (Plasmodium falciparum (isolate 3D7)) (P62344 whole entry, looked up): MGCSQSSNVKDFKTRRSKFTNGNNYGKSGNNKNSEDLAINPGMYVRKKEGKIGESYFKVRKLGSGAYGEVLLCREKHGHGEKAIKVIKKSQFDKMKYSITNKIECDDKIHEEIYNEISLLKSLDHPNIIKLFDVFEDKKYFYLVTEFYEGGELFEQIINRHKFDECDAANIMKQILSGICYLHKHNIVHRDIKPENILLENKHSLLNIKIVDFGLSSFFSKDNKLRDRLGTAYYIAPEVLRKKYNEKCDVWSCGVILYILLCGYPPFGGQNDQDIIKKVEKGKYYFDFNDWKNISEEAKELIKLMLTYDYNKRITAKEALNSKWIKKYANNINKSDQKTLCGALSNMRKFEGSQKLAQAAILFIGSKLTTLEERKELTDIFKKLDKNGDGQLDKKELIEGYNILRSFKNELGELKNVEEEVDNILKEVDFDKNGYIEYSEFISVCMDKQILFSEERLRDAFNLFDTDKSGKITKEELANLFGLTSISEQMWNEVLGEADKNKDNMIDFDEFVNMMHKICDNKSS
Sequence of Protein kinase 7 (PK7), Plasmodium falciparum 3D7 (PF3D7_0213400) (Q7YTF7 1-343): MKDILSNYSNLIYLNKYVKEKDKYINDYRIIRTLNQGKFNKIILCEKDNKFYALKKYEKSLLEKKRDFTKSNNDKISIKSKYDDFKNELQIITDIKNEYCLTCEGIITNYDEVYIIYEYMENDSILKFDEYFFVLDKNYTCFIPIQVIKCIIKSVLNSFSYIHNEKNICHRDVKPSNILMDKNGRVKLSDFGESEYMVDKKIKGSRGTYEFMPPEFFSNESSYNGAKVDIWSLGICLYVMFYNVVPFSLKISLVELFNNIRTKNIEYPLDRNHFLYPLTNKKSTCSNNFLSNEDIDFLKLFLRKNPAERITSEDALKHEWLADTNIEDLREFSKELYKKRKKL
Sequence of Plasmodium falciparum protein kinase 6 (PK6, PF3D7_1337100) (Q8IDW1 1-305): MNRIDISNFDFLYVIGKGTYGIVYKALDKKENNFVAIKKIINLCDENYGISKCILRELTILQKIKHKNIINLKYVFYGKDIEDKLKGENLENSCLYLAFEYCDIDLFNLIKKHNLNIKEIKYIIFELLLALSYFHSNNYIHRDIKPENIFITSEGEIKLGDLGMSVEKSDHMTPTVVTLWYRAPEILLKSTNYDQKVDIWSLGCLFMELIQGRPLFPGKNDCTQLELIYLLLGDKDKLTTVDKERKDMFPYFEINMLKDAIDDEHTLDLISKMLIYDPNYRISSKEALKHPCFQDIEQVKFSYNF
Sequence of L-lactate dehydrogenase (Plasmodium falciparum (isolate CDC / Honduras)) (Q27743 whole entry, looked up): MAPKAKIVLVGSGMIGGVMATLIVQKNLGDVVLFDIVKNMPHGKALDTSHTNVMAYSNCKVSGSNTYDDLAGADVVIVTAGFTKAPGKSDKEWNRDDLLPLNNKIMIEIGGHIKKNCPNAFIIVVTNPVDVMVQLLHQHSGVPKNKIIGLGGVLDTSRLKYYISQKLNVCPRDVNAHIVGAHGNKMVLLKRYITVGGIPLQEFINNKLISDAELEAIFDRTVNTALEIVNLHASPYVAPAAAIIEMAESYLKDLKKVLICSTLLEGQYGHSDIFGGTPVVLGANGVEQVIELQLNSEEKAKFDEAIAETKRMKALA

COc1cc(Cc2cnc(N)nc2N)cc(OC)c1OCCCCCN1C(=O)c2ccccc2C1=O
active: growth inhibition [4] 97%
inactive: growth inhibition [1] 4% | inhibition [2] 5% | inhibition [3] 3% | outcome [5] | outcome [6] | outcome [7] | outcome [8]

CCCCCNc1nc(Nc2ccccc2C)nc2ccccc12
active: growth inhibition [4] 100%
inactive: growth inhibition [1] 30% | inhibition [2] 5% | inhibition [3] -7% | outcome [5] | outcome [6] | outcome [7] | outcome [8]

COc1cc(N(C)Cc2cnc3nc(N)nc(N)c3n2)cc(OC)c1OC
active: growth inhibition [4] 95%
inactive: growth inhibition [1] 2% | inhibition [2] 32% | inhibition [3] 1% | outcome [5] | outcome [6] | outcome [7] | outcome [8]

O=S(=O)(Nc1ccc(CCN2CCC(N3CCCCC3)CC2)cc1)c1ccc(Cl)cc1
inactive: growth inhibition [1] 18% | inhibition [2] 23% | inhibition [3] -1% | outcome [5] | outcome [6] | outcome [7] | outcome [8]
active: growth inhibition [4] 101%

Cc1ccc(NC(=O)c2cccc(C#N)c2)cc1-c1ccc(C(=O)Nc2ccncc2)cc1
active: growth inhibition [1] 64% | growth inhibition [4] 94%
inactive: inhibition [2] 38% | inhibition [3] -1% | outcome [5] | outcome [6] | outcome [7] | outcome [8]

CC(C)Cn1c(Sc2ccc(C#N)c([N+](=O)[O-])c2)nnc1-c1cccc(Cl)c1
active: growth inhibition [1] 95% | growth inhibition [4] 98%
inactive: inhibition [2] 24% | inhibition [3] 5% | outcome [5] | outcome [6] | outcome [7] | outcome [8]

COc1ccc(CNCc2ccc(-c3ccc(-c4nc5ccccc5[nH]4)cc3)cc2)cc1
inactive: inhibition [3] -4% | outcome [5] | outcome [6] | outcome [7] | outcome [8]
active: growth inhibition [1] 89% | inhibition [2] 63% | growth inhibition [4] 103%

Cc1[nH]c(C)c(-c2ccc(S(=O)(=O)c3ccc(Cl)cc3)cc2)c(=O)c1Cl
inactive: inhibition [2] -5% | inhibition [3] 9% | outcome [5] | outcome [6] | outcome [7] | outcome [8]
active: growth inhibition [1] 96% | growth inhibition [4] 98%

Cc1c(Cc2ccccc2Cl)cnc2nc(N)nc(N)c12
inactive: inhibition [3] -2% | outcome [5] | outcome [6] | outcome [7] | outcome [8]
active: growth inhibition [1] 96% | inhibition [2] 67% | growth inhibition [4] 91%

CC(C)c1sc(N2CCCCC2)nc1C(=O)Nc1ccc(F)cc1C(F)(F)F
inactive: inhibition [2] -1% | inhibition [3] 0% | outcome [5] | outcome [6] | outcome [7] | outcome [8]
active: growth inhibition [1] 98% | growth inhibition [4] 100%

CCOc1ccc(-c2nonc2NC(=O)c2ccc(OC(C)C)cc2)cc1OCC
active: growth inhibition [1] 100% | growth inhibition [4] 100%
inactive: inhibition [2] 13% | inhibition [3] -2% | outcome [5] | outcome [6] | outcome [7] | outcome [8]

COc1ccc2nccc([C@@H](O)CN3CCC(NCc4ccc5cccc(O)c5n4)CC3)c2c1
inactive: growth inhibition [1] 40% | inhibition [2] 10% | inhibition [3] 1% | outcome [5] | outcome [6] | outcome [7] | outcome [8]
active: growth inhibition [4] 93%

O=C(NCC1CCN(Cc2cccc(C(F)(F)F)c2)C1)c1cc(-c2cccc(F)c2)cs1 (centres undefined)
inactive: growth inhibition [1] 5% | inhibition [2] 19% | inhibition [3] -3% | outcome [5] | outcome [6] | outcome [7] | outcome [8]
active: growth inhibition [4] 87%

CCN(C(=O)NC)[C@@H]1c2cc(C#N)ccc2OC(C)(C)[C@H]1O
active: growth inhibition [4] 96%
inactive: growth inhibition [1] 2% | inhibition [2] 3% | inhibition [3] -8% | outcome [5] | outcome [6] | outcome [7] | outcome [8]

COc1ccc(CCNCCCCCCNCCc2ccccc2Cl)cc1OC
active: growth inhibition [4] 96%
inactive: growth inhibition [1] 3% | inhibition [2] 13% | inhibition [3] -1% | outcome [5] | outcome [6] | outcome [7] | outcome [8]

Cc1c(C)c2c(c(C)c1O)CC[C@](C)(C(=O)N1CCC(CCN3CCC(c4c[nH]c5ccccc45)CC3)CC1)O2
active: growth inhibition [1] 74% | growth inhibition [4] 99%
inactive: inhibition [2] 31% | inhibition [3] 0% | outcome [5] | outcome [6] | outcome [7] | outcome [8]

COc1ccc(CCN(C)CCOc2ccc(NC(=O)c3ccc([N+](=O)[O-])c4c(=O)c5ccccc5[nH]c34)cc2)cc1OC
inactive: growth inhibition [1] 25% | inhibition [2] 38% | inhibition [3] -2% | outcome [5] | outcome [6] | outcome [7] | outcome [8]
active: growth inhibition [4] 91%

O=C(NCc1ccccc1)C1Cc2c([nH]c3ccc(Br)cc23)C2(CCN(Cc3ccccc3)CC2)N1 (centres undefined)
inactive: inhibition [2] 15% | inhibition [3] 1% | outcome [5] | outcome [6] | outcome [7] | outcome [8]
active: growth inhibition [1] 70% | growth inhibition [4] 98%

COc1ccc(C(=O)CCc2ccc(O)cc2)cc1
inactive: inhibition [2] -2% | inhibition [3] 4% | outcome [5] | outcome [6] | outcome [7] | outcome [8]
active: growth inhibition [1] 90% | growth inhibition [4] 96%

Cc1noc(C)c1C(=O)N1CCc2cc3nccc(N4CCN5CCC[C@H]5C4)c3cc21
inactive: growth inhibition [1] 9% | inhibition [2] 7% | inhibition [3] -5% | outcome [5] | outcome [6] | outcome [7] | outcome [8]
active: growth inhibition [4] 93%

Fc1cccc2sc(Nc3nc(-c4ccccn4)cs3)nc12
inactive: inhibition [2] 30% | inhibition [3] 6% | outcome [5] | outcome [6] | outcome [7] | outcome [8]
active: growth inhibition [1] 97% | growth inhibition [4] 95%

O=C(NCCNc1ccnc(Nc2ccc(F)cc2)n1)Nc1ccccc1F
active: growth inhibition [4] 93%
inactive: growth inhibition [1] 4% | inhibition [2] 22% | inhibition [3] 5% | outcome [5] | outcome [6] | outcome [7] | outcome [8]

CC(=O)Nc1ccc(C(=O)Nc2cccc(-c3cccc(-c4nc5ccccc5[nH]4)c3)c2)cn1
active: growth inhibition [1] 100% | growth inhibition [4] 101%
inactive: inhibition [2] 3% | inhibition [3] -2% | outcome [5] | outcome [6] | outcome [7] | outcome [8]

O=C(Nc1ccc(N2CCN(Cc3ccccc3Cl)CC2)cc1)c1ccc([N+](=O)[O-])o1
active: growth inhibition [1] 67% | inhibition [2] 100% | growth inhibition [4] 91%
inactive: inhibition [3] -4% | outcome [5] | outcome [6] | outcome [7] | outcome [8]

COc1cc(CCOc2c(C)nc(N)nc2N)cc(OC)c1OC
active: inhibition [2] 59% | growth inhibition [4] 93%
inactive: growth inhibition [1] -3% | inhibition [3] 4% | outcome [5] | outcome [6] | outcome [7] | outcome [8]

CC(CN1CCN(C)CC1)C(=O)Nc1ccc(-c2cccc(-c3nc4ccccc4[nH]3)c2)cc1 (centres undefined)
active: growth inhibition [1] 81% | growth inhibition [4] 94%
inactive: inhibition [2] 4% | inhibition [3] 3% | outcome [5] | outcome [6] | outcome [7] | outcome [8]

N#Cc1cccc(NC(=O)C2=C(CCc3ccc4c(c3)OCO4)NC(=O)NC2c2cccc(C#N)c2)c1 (centres undefined)
inactive: growth inhibition [1] 47% | inhibition [2] 3% | inhibition [3] -1% | outcome [5] | outcome [6] | outcome [7] | outcome [8]
active: growth inhibition [4] 96%

CN(C)CCCOc1ccc(CNCc2cccc(Oc3ccc(Cl)cc3)c2)cc1
inactive: growth inhibition [1] 30% | inhibition [3] 0% | outcome [5] | outcome [6] | outcome [7] | outcome [8]
active: inhibition [2] 52% | growth inhibition [4] 100%

COc1ccc2nc3cc(Cl)ccc3c(NCCCO)c2c1
inactive: inhibition [2] 32% | inhibition [3] -1% | outcome [5] | outcome [6] | outcome [7] | outcome [8]
active: growth inhibition [1] 100% | growth inhibition [4] 100%

NC(=O)c1cccc(CNC(=O)NC[C@H]2CN(Cc3ccc(Cl)c(Cl)c3)CCO2)c1
active: growth inhibition [1] 65% | growth inhibition [4] 98%
inactive: inhibition [2] -3% | inhibition [3] 1% | outcome [5] | outcome [6] | outcome [7] | outcome [8]

COc1cc2cc(-c3nc4ccccc4[nH]3)c(N)nc2cc1OC
active: growth inhibition [1] 100% | inhibition [2] 91% | growth inhibition [4] 100%
inactive: inhibition [3] 1% | outcome [5] | outcome [6] | outcome [7] | outcome [8]

Cc1ccc(C)c(CN2CCC(CNC(=O)c3cc4ccc5cccnc5c4[nH]3)CC2)c1
inactive: growth inhibition [1] 10% | inhibition [2] 25% | inhibition [3] -3% | outcome [5] | outcome [6] | outcome [7] | outcome [8]
active: growth inhibition [4] 95%

CN(C)CCN(C)Cc1ccc(-c2ccc(NC(=O)c3ccc(Cl)cc3)cc2)cc1
inactive: growth inhibition [1] 19% | inhibition [3] -2% | outcome [5] | outcome [6] | outcome [7] | outcome [8]
active: inhibition [2] 51% | growth inhibition [4] 91%

O=C(c1ccc(-c2ccc(-c3nc4ccc(C(F)(F)F)cc4[nH]3)s2)cc1)N1CCN(CCc2ccccc2)CC1
active: growth inhibition [1] 60% | growth inhibition [4] 98%
inactive: inhibition [2] 23% | inhibition [3] -5% | outcome [5] | outcome [6] | outcome [7] | outcome [8]

CCCCOc1ccc(C(=O)C(CCC(CNC(C)(C)C)C(=O)c2ccc(OCCCC)cc2)CNC(C)(C)C)cc1 (centres undefined)
inactive: inhibition [3] 1% | outcome [5] | outcome [6] | outcome [7] | outcome [8]
active: growth inhibition [1] 92% | inhibition [2] 100% | growth inhibition [4] 94%

COc1cc(NC(=O)Nc2ccc(Br)cc2C(=O)Nc2ccc(Br)cc2)cc(OC)c1OC
active: growth inhibition [1] 98% | growth inhibition [4] 99%
inactive: inhibition [2] -4% | inhibition [3] 7% | outcome [5] | outcome [6] | outcome [7] | outcome [8]

CCCOc1ccc2ccccc2c1CNCCCCCCNCc1c(OCCC)ccc2ccccc12
inactive: inhibition [3] 0% | outcome [5] | outcome [6] | outcome [7] | outcome [8]
active: growth inhibition [1] 90% | inhibition [2] 100% | growth inhibition [4] 94%

COc1ccc(-c2cccc(NC(=O)c3ccc(Cl)cc3)c2)cc1CN1CCCC1
active: growth inhibition [1] 52% | inhibition [2] 55% | growth inhibition [4] 97%
inactive: inhibition [3] -7% | outcome [5] | outcome [6] | outcome [7] | outcome [8]
